Measurements as given in ChEMBL document CHEMBL2218924, “A broad activity screen in support of a chemogenomic map for kinase signalling research and drug discovery” (Biochem J, 2013).

Key:
[1] = target: Tyrosine-protein kinase SYK (Homo sapiens) (UniProt P43405); details: at 10 µM
[2] = target: T1, Mitogen-activated protein kinase kinase kinase 7 (Homo sapiens) (UniProt O43318); details: at 10 µM
T1 sequence (whole entry): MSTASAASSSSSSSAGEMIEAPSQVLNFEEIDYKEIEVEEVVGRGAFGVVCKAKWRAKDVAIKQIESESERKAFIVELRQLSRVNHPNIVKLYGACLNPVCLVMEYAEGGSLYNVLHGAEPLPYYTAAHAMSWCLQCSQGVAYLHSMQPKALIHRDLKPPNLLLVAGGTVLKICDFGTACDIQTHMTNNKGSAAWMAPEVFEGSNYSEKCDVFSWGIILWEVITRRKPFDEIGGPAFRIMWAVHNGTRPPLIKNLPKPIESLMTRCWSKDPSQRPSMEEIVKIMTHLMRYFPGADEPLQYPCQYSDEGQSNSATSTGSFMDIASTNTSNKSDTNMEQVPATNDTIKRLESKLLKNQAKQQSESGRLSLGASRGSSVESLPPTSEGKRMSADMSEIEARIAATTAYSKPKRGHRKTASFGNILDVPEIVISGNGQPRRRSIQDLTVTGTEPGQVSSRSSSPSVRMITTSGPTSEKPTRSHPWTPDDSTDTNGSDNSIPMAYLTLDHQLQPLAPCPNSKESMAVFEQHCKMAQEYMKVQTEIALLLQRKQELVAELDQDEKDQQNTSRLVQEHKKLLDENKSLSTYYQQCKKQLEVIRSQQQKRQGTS

[3] = target: T2, Serine/threonine-protein kinase TAO1 (Homo sapiens) (UniProt Q7L7X3); details: at 1 µM
T2 sequence (whole entry): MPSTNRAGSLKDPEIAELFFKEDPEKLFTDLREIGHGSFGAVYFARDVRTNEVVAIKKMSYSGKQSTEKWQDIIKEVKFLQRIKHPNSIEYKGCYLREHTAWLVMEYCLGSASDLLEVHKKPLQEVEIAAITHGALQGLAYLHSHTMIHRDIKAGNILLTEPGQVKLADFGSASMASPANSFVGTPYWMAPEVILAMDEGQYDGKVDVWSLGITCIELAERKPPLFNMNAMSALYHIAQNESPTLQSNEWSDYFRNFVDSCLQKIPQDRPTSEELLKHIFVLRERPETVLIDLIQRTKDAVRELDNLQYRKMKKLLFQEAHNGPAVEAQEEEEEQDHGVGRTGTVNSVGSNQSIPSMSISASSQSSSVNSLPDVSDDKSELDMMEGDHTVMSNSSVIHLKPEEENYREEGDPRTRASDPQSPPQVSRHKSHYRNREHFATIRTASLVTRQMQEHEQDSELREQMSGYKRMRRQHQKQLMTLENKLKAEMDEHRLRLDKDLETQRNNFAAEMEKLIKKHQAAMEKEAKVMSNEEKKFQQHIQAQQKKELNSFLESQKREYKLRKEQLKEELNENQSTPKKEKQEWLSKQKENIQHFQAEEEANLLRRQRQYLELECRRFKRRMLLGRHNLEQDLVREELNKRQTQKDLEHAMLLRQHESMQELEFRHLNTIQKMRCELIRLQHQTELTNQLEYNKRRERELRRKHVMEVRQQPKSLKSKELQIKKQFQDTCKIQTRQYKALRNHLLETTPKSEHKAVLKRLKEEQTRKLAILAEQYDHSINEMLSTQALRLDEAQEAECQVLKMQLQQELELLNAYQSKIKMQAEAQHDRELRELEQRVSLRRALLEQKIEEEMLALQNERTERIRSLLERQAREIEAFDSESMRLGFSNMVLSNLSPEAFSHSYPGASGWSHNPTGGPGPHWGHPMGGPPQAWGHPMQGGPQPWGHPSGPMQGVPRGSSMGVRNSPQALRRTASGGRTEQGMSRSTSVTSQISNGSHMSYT

[4] = target: T2, Serine/threonine-protein kinase TAO1 (Homo sapiens); details: at 10 µM
[5] = target: T3, Serine/threonine-protein kinase TAO2 (Homo sapiens) (UniProt Q9UL54); details: at 1 µM
T3 sequence (whole entry): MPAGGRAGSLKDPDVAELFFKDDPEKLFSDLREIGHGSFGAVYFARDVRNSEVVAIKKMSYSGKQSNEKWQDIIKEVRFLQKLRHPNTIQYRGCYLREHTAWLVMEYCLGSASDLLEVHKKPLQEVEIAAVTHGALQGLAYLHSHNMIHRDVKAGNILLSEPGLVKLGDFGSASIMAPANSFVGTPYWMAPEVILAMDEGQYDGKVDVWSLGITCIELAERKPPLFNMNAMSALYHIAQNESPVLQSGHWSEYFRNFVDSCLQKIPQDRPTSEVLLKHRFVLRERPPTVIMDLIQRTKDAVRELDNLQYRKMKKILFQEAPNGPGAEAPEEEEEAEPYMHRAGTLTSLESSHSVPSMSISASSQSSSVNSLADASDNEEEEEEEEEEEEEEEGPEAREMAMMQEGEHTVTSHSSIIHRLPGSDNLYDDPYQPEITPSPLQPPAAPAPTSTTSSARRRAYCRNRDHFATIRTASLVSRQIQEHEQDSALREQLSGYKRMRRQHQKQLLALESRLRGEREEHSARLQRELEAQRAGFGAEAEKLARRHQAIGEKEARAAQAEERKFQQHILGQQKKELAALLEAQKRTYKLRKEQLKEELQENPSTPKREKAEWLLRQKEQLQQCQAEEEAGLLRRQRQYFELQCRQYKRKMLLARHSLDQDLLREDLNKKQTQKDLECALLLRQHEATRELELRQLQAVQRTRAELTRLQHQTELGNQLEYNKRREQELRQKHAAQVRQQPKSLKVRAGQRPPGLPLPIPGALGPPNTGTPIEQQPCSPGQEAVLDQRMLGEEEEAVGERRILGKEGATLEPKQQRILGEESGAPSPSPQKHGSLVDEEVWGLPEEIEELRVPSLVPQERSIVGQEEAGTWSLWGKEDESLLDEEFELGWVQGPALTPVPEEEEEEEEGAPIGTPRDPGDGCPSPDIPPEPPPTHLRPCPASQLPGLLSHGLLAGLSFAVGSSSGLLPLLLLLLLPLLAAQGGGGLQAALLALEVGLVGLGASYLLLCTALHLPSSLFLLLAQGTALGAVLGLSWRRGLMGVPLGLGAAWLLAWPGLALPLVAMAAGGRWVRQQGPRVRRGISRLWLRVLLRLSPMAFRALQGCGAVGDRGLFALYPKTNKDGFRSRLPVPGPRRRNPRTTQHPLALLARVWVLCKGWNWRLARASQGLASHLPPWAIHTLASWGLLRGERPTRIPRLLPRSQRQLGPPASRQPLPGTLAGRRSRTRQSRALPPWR

[6] = target: T3, Serine/threonine-protein kinase TAO2 (Homo sapiens); details: at 10 µM
[7] = target: T4, Serine/threonine-protein kinase TAO3 (Homo sapiens) (UniProt Q9H2K8); details: at 1 µM
T4 sequence (whole entry): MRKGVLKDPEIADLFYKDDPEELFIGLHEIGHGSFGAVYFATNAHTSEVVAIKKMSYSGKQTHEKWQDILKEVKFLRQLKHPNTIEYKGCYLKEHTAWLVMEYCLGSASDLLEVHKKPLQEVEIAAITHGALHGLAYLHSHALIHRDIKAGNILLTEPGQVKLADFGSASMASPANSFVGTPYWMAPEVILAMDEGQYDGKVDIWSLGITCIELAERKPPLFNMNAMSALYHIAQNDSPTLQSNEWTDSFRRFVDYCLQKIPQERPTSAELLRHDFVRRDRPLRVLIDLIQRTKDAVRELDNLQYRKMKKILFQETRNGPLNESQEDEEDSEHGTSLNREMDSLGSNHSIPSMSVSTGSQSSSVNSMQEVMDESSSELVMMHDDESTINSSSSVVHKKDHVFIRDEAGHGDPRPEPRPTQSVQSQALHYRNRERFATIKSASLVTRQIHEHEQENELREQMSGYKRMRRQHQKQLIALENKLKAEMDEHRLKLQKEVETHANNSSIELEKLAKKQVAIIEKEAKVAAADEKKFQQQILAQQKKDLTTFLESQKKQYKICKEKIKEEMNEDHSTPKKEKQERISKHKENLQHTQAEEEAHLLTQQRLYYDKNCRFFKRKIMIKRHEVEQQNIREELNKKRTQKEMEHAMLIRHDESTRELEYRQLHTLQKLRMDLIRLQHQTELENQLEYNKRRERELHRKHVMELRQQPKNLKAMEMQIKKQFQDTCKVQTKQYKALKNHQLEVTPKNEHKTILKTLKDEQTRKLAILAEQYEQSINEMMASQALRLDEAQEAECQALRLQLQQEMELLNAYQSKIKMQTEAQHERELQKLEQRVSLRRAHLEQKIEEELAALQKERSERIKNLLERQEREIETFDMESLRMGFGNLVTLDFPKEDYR

[8] = target: T4, Serine/threonine-protein kinase TAO3 (Homo sapiens); details: at 10 µM
[9] = target: T5, Serine/threonine-protein kinase TBK1 (Homo sapiens) (UniProt Q9UHD2); details: at 1 µM
T5 sequence (whole entry): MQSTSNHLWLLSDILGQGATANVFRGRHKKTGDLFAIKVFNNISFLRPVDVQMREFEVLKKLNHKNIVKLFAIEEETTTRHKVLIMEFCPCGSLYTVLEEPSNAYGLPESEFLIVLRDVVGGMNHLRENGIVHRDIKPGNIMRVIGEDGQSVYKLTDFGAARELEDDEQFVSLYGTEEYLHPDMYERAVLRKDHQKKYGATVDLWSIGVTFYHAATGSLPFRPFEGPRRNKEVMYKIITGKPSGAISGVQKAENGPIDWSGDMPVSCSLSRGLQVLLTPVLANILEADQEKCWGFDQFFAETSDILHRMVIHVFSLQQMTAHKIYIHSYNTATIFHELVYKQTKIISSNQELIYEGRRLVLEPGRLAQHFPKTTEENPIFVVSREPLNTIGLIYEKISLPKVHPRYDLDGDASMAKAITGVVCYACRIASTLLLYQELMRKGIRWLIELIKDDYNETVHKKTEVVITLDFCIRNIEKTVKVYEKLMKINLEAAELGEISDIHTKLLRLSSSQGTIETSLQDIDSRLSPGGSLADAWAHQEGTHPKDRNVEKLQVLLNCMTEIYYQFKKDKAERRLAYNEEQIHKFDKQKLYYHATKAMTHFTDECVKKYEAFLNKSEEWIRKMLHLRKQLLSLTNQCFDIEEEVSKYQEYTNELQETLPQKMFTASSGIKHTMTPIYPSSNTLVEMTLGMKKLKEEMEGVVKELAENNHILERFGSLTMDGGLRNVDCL

Work on `Ic1cccc(CSc2nnc(-c3ccncc3)o2)c1` yielded a residual activity [1] of 96%, a residual activity [2] of 82% and a residual activity [3] of 63%. It also gave a residual activity [4] of 47%, a residual activity [5] of 88% and a residual activity [6] of 85%. It also gave a residual activity [7] of 93%, a residual activity [8] of 89% and a residual activity [9] of 15%.
